# According to PubChem BioAssay (NCI):
# About 83,000 compounds went through this panel and 20% of them were active in at least one assay; those are over-represented in the sample as a whole.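 The endpoint reported here, percent growth, reads 100 for growth as untreated, 0 for no net growth and -100 for all cells dead.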 Unmarked numbers belong to inactive results. The source made the active and inactive calls. Rule for the calls: active = growth percent below 10; inactive = the rest.
# What was measured:
# Assay in all cases: NCI-60 one-dose screen, 48 h (100 = growth as untreated, 0 = no growth, -100 = all killed)
# SK-MEL-2 melanoma = details: 10 µM unless noted
# EKVX NSCLC = details: 10 µM unless noted
# SN12C renal = details: 10 µM unless noted
# UO-31 renal = details: 10 µM unless noted
# TK-10 renal = details: 10 µM unless noted
# ACHN renal = details: 10 µM unless noted
# CAKI-1 renal = details: 10 µM
# A498 renal = details: 10 µM unless noted
# CCRF-CEM leukemia = details: 10 µM unless noted
# MOLT-4 leukemia = details: 10 µM unless noted
# SR leukemia = details: 10 µM unless noted
# RPMI-8226 leukemia = details: 10 µM unless noted
# OVCAR-8 ovarian = details: 10 µM unless noted
# OVCAR-5 ovarian = details: 10 µM unless noted
# OVCAR-4 ovarian = details: 10 µM unless noted
# SK-OV-3 ovarian = details: 10 µM unless noted
# IGROV1 ovarian = details: 10 µM unless noted
# OVCAR-3 ovarian = details: 10 µM unless noted
# HS 578T breast = details: 10 µM unless noted
# NCI/ADR-RES ovarian = details: 10 µM unless noted
Compound,growth (SK-MEL-2 melanoma),growth (EKVX NSCLC),growth (SN12C renal),growth (UO-31 renal),growth (TK-10 renal),growth (ACHN renal),growth (CAKI-1 renal),growth (A498 renal),growth (CCRF-CEM leukemia),growth (MOLT-4 leukemia),growth (SR leukemia),growth (RPMI-8226 leukemia),growth (OVCAR-8 ovarian),growth (OVCAR-5 ovarian),growth (OVCAR-4 ovarian),growth (SK-OV-3 ovarian),growth (IGROV1 ovarian),growth (OVCAR-3 ovarian),growth (HS 578T breast),growth (NCI/ADR-RES ovarian)
N=c1c2cc(-c3ccccc3)oc2ncn1/N=C/c1ccccc1,97.2%,86.5%,86.1%,85.6%,80.3%,75.1%,67.5%,77.8%,64%,65.3%,16.4%,99.1%,96.9%,83.5%,93.2%,96.5%,63%,59.2%,91.3%,60.3%
O=C(/C=C1\C=CN(CCCCO)c2ccccc21)n1ccc2ccccc21,101%,89.6%,98.7%,74.3%,117%,93.7%,85.7%,117%,102%,102%,123%,109%,97.3%,102%,107%,97.6%,89.2%,111%,98.7%,105%
COc1cc(/C=N/n2cnc3oc(-c4ccccc4)cc3c2=N)cc(CN2CCCCC2)c1O,-38.5% (active),-22.7% (active),-78.8% (active),-91.6% (active),-82.5% (active),-97.7% (active),-94.2% (active),15%,-6.9% (active),2% (active),28.9%,-30.4% (active),-38.7% (active),-81% (active),-63.1% (active),105%,-82.5% (active),114%,-35.9% (active),-0.827% (active)
CS(=O)(=O)c1ccc(-c2nn(-c3ccccc3)cc2/C=N/NC(=O)c2ccncc2)cc1,107%,98.4%,98.6%,94.2%,97.3%,107%,93.9%,113%,102%,97.2%,87%,115%,101%,107%,104%,109%,104%,109%,108%,94.7%
Oc1ccc(CSc2nnc(-c3ccc(Oc4ccccc4)cc3)o2)c2cccnc12,39.9%,23.6%,23.8%,2.75% (active),34.8%,-2.93% (active),60.3%,78.9%,16%,26.9%,32.2%,23.5%,24.2%,48.3%,-36.5% (active),22%,26.1%,-28.7% (active),10.4%,12.6%
Cc1[nH]nc2ccc(-c3nc4cnc(N5CCN(C)CC5)cn4c3Nc3ccc(F)cc3Br)cc12,91.1%,86.1%,29.9%,50.4%,65%,48.3%,21%,82.3%,3.21% (active),39.4%,4.63% (active),-6.49% (active),6.47% (active),80.3%,64.6%,97.4%,59.7%,10.5%,91.5%,49.4%
N#Cc1c(-c2cccs2)cc(-c2cnccn2)nc1SCC(=O)NNC(=S)Nc1ccc(F)cc1,123%,103%,100%,79%,108%,104%,99.1%,118%,93.6%,94.9%,85.1%,105%,104%,109%,96.3%,121%,106%,122%,109%,
O=C(/C=C/c1cccc(O)c1)c1ccc(O)cc1,107%,98.4%,65.6%,72.6%,98.3%,75.1%,65.3%,114%,37%,91.7%,13%,18.7%,83.7%,91.4%,96.2%,112%,80.2%,14.3%,101%,71.4%
COc1ccc(-c2nnc(SCc3ccc(O)c4ncccc34)o2)cc1,48.3%,57.8%,46.6%,8.44% (active),56.4%,23.6%,32.1%,69.8%,15.7%,28.1%,45.8%,9.32% (active),35.1%,88.4%,24.5%,51.7%,43%,21.6%,-0.148% (active),16.9%
CNC(=O)c1cc(N2CCc3cc(NC(=O)Nc4ccc(Cl)c(Cl)c4)ccc32)ccn1,84.3%,85.3%,86.1%,89.1%,99.3%,80.1%,82.2%,89.1%,86.5%,67.7%,64.4%,57.1%,90%,96.8%,86.4%,88.8%,94%,105%,62%,93%
O=C1[C@@H]2Cc3c([nH]c4ccccc34)[C@H](c3c(Cl)cccc3Cl)N2C(=O)CN1C1CCN(Cc2c(F)cccc2F)CC1,110%,60.6%,50.6%,74.9%,106%,81.6%,78.6%,103%,65.5%,58.8%,35.4%,67.9%,79.3%,92.4%,76.3%,96.8%,59.5%,113%,44.7%,85.3%
COc1ccc(S(=O)(=O)NCCCNc2nccc(-n3cnc4ccccc43)n2)cc1,103%,84.4%,92.4%,67.2%,103%,88.2%,68.8%,81.9%,91.4%,77%,77.6%,78.6%,93.7%,99.6%,77.4%,96.2%,91.4%,105%,84.8%,
O=C(NCCCNc1cc(-c2cn(-c3ccccc3)nc2-c2cccc(O)c2)ccn1)Nc1cc(C(F)(F)F)cc(C(F)(F)F)c1,88.1%,73.3%,79.4%,51.4%,93.4%,92.6%,74.1%,71.4%,63.1%,43.3%,53.9%,43.9%,75.7%,88.8%,66.9%,89.3%,64%,86.5%,57.3%,69.7%
Oc1ccc(CSc2nnc(-c3cnccn3)n2-c2ccccc2)c2cccnc12,42.6%,44%,24.5%,10.7%,37.7%,15.4%,16.7%,10.9%,16.7%,21.3%,42.1%,29.1%,23.1%,50.3%,16.5%,21.1%,16.3%,14.8%,29.4%,10.9%
